The panel holds about 83,000 compounds, 20% with a hit somewhere; the sample as a whole holds those more often.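 The test compound was applied at a single concentration to cells in 96-well plates for 48 hours, and percent growth was recorded.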 A number with no mark means an inactive call. Activity calls are given as the source filed them. The calls were made as follows: active = growth percent below 10; inactive = the rest.

This experiment concerns MDA-MB-468 breast. Kind of experiment: NCI-60 one-dose screen, 48 h (100 = growth as untreated, 0 = no growth, -100 = all killed). To be noted: 10 µM unless noted.
For `Cc1c(C(N)=O)sc2ncn(Cc3ccccc3)c(=O)c12`, the growth was 99%.
Next, `CCCCCCCCCCCCCCCCC(C(=O)O)C(O)(CC(=O)O)C(=O)O` (stereo not given): 102%; `COc1cc2nnc3c4cccnc4[nH]c3c2cc1OC`: -69.9% (active).
Then `O=C(Nc1ccc(OCc2nnc(-c3ccccc3)o2)c(F)c1)Nc1ccc(Cl)c(C(F)(F)F)c1`, with 1.01% (active).
As for `CCCCOC(=O)Oc1ccc(C(=O)Oc2ccc(OCC)cc2)cc1`, the growth was 113%.
For `Cc1nn(-c2ccc([N+](=O)[O-])cc2)c2ncnc(NCCc3ccccc3)c12`, the growth is 111%.
As to `N/C(=N\c1nc2ccc([N+](=O)[O-])cc2s1)C(Cl)(Cl)Cl`, the growth was 3.78% (active).
In the case of `CCc1c(C)c2cc(-n3c(-c4ccc(OC)cc4)csc3=N)c(O)c(C)c2oc1=O`, the growth is 17%.
As for `Cl.Fc1c[c-]c(-c2ccccn2)c(F)c1.[Pt].c1ccc(P(c2ccccc2)C([PH+](c2ccccc2)c2ccccc2)[PH+](c2ccccc2)c2ccccc2)cc1`, the growth is -4.27% (active).
Consider `COc1nc2c(c(=O)[nH]1)C(c1ccc(Oc3ccnc4cc(Cl)ccc34)c(OC)c1)C=C(c1cc(OC)c(OC)c(OC)c1)N2` (stereo not given), for which the growth is 92.1%.
Then `Cc1cc(C(O)(c2ccc(Nc3ccccc3)cc2)c2ccc(Nc3ccc(S(=O)(=O)O)cc3)cc2)ccc1N` (stereo not given), with -71.3% (active).
On to `COc1cc(-c2cc(/C=C/C(=O)c3ccc(F)c(F)c3)[nH]n2)cc(OC)c1OC`, for which the growth is 33.8%.
Consider `CCOC(=O)c1c(NC(=O)c2ccc(C(F)(F)F)cc2)sc2c3c(ccc12)OCN(C)C3`, for which the growth was -76.9% (active).
In the case of `Cc1cc2c(cc1C)NC1=C(N2)OC(c2c3ccccc3cc3ccccc23)C1=O` (stereo not given), the growth is -18.6% (active).
Next, `CC[C@@H]1O[C@H](O[C@@H](c2cnc[nH]2)[C@H](NC(=O)c2nc([C@H](CC(N)=O)NC[C@@H](N)C(N)=O)nc(N)c2C)C(=O)N[C@H](C)[C@H](O)[C@H](C)C(=O)N[C@@H](C(=O)NCCc2nc(-c3nc(C(=O)NCCCCN=C(N)N)cs3)cs2)[C@@H](C)O)[C@H](O[C@@H]2O[C@H](CO)[C@H](O)[C@H](OC(N)=O)[C@@H]2O)[C@H](C)[C@@H]1C`: 57%; `COc1cccc(-c2cc(C(=O)Nc3ccc(/C=C/c4ccc(OC5CCN(C)CC5)cc4)cc3)ccc2OC)c1`: -36.4% (active).
Next, `CC(=O)c1cnc2ccc(-c3cc(Cl)c(O)c(Cl)c3)nc2c1NC1CCC(CN(C)C)CC1` (stereo not given): -62% [2.5 µM] (active).
Take `CCN(CC)CCOc1ccc2c(-c3ccccc3)c(-c3ccc(OC)cc3)c(=O)oc2c1`: the growth is 44.5%.
With `O=C(/C=C/c1ccc(Cl)cc1)/C=C/c1cc2ccccc2[nH]c1=O`, the growth is 55.9%.
Next, `COc1ccc(/C=C2\Cc3c(Br)cccc3C2=O)c(OC)c1`: 49.6%.
Consider `CCC(C)CC(CC)NCCN1CCN(C(CC)CC(C)CC)C1=S` (stereo not given), for which the growth was -43.6% (active).
Next, `NC(=O)c1ccccc1NC(=O)c1ccccc1Cl`: 125%; `C=C1c2c(C)nn(-c3ccc(S(N)(=O)=O)cc3)c2N(C)C23CC1C1(C)c4c(C)nn(-c5ccc(S(N)(=O)=O)cc5)c4N(C)C(C)(CC12)C3` (stereo not given): 0.632% (active).
For `CCCSc1nc(Nc2ccc(/C(C)=N\NC(N)=S)cc2)c(C#N)c(-c2ccccc2)n1`, the growth is 66.5%.
Next, `CC1=C(C)C(=O)C(Nc2ccc(C)cc2)=C(Br)C1=O`: -4.77% (active); `CCC(CCC(C)C1CCC2C3CC=C4CC(O)CCC4(C)C3CCC12C)C(C)C` (stereo not given) (tested in a mixture with another compound): 114%.
Turning to `CCN(Cc1ccccc1)C1CCN(Cc2cc(Br)ccc2O)CC1`, the growth was 25.5%.
Take `O=Nc1c2cccnc2n2nnc3ccc(Cl)cc3c12`: the growth was -69.4% (active).
Turning to `O=C(/C=C/c1cn(-c2ccccc2)nc1-c1ccc(Cl)cc1)c1cc2ccccc2oc1=O`, the growth is 64.6%.
Regarding `O=C1Nc2cc(Cl)ccc2/C1=C\c1c(-c2ccc(F)cc2)nc2ccccn12`, the growth is -7.93% (active).
For `Cc1ccc2[nH]c(=S)n(-c3ccc(S(=O)(=O)Nc4ccc(Cl)nn4)cc3)c(=O)c2c1`, the growth was 107%.
Next, `Cc1ccc(C(C)C)c(O)c1NC(=O)OC(C)C`: 97.5%; `O=C(O)COc1ccc(F)cc1`: 98.8%.
Next, `COc1ccc(-c2nnc(SCC(=O)Nc3ccc(C(=O)/C=C/c4ccccc4)cc3)o2)cc1OC`: 91.1%; `Oc1cccc2oc(=S)[nH]c12`: 105%.
Next, `COc1ccc(C(=O)N/N=C/c2cc(C(F)(F)F)ccc2Cl)cc1`: 53.2%; `c1ccc2cc(Cn3c(-c4cccc5ccccc45)[n+](Cc4ccc5ccccc5c4)c4c5ccccc5c5ccccc5c43)ccc2c1`: -71.4% (active); `Cn1c(NCCc2ccc(O)c(O)c2)nc2c1c(=O)n(Cc1ccc(Br)cc1)c(=O)n2C`: 43.3%.
Turning to `Nc1ccc2ccc(NS(=O)(=O)N3CCCCC3)cc2c1`, the growth was 7.79% (active).
As to `CCCCCCCCCCCCCCCCCC(=O)OCCCCCCC`, the growth was 114%.
